Results: PubChem BioAssay (Tox21)
Inconclusive results are not listed. Calls of active or inactive are those of the source. Unless noted, calls follow the shape of the full dose curve.

How the values were obtained:
[1] = Nuclear factor erythroid 2-related factor 2/antioxidant responsive element (Nrf2/ARE) small molecule agonists: qHTS cell viability counter screen in human keratinocytes (AID 1919968; active = well fitted curve in the direction sought with a large enough effect in the repeat runs; an effect the other way counts as inactive or inconclusive; also: nearly all actives have a fitted effect of over 55% in size; also: potency is read from the fitted curve at half-maximal effect)
Outline: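 After a 5 h attachment period, ARE-reporter keratinocytes were dosed with compounds in DMSO and then cultured 23 h at 37 C. Cell viability came from CellTiter-Fluor signal read after a further 1 h.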

[2] = Nuclear factor erythroid 2-related factor 2/antioxidant responsive element (Nrf2/ARE) small molecule agonists: luciferase reporter gene qHTS assay in human keratinocytes (AID 1919969); also: nearly all actives have a fitted effect of over 35% in size
[3] = target: KiSS-1 receptor (Homo sapiens) (UniProt Q969F8); test: Human kisspeptin (KISS1R) small molecule agonists, calcium flux assay in KISS1R-HEK293 cells (AID 1920064; active = well fitted curve in the direction sought with a large enough effect in the repeat runs; an effect the other way counts as inactive or inconclusive)
Sequence of KiSS-1 receptor (Homo sapiens) (Q969F8 whole entry, looked up): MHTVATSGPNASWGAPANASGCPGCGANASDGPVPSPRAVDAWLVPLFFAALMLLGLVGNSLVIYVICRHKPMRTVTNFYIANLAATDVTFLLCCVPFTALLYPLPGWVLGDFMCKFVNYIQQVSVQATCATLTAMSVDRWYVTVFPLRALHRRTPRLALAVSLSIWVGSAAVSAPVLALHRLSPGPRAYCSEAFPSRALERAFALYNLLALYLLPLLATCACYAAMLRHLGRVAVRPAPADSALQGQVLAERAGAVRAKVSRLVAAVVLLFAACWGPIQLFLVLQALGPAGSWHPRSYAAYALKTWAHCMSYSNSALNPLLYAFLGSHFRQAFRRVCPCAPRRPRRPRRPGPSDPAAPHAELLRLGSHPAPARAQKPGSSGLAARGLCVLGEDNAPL
Outline: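 Kinetic calcium assay, 1 s sampling over 3 min at Ex/Em 480/540, in HEK293 cells engineered with human KISS1R; compounds delivered in DMSO after 1 h dye loading.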

[4] = G protein-coupled receptor (GPCR) small molecule agonists, calcium flux assay: HEK293 wild type cell line counter screen (AID 1920065)
Outline: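 Calcium-sensitive dye, loaded 1 h at 37 C into cells cultured 18 h, reports compound-evoked calcium release as fluorescence (Ex/Em 480/540), measured over 3 min. Agonist mode; 15-point titrations, triplicate.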

[5] = p53 small molecule agonists, cell-based qHTS assay with human liver microsomes (AID 1963577)
Outline: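 Fluorescence of the beta-lactamase reporter in p53RE-bla cells, detected with LiveBLAzer substrate (2 h, room temperature, dark), served as the read-out after 16 h compound exposure at 37 C with human liver microsomes and NADPH, each 0.5 mg/mL final.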

[6] = p53 small molecule agonists, cell-based qHTS assay with rat liver microsomes: qHTS cell viability counter screen (AID 1963580); also: nearly all actives have a fitted effect of over 45% in size
Outline: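 Intracellular ATP, by CellTiter-Glo luminescence, defines viability. HCT-116 p53RE-bla cells, 4,000 per well, were compound-treated in the presence of rat liver microsomes and NADPH for 16 h at 37 C.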

[7] = p53 small molecule agonists, cell-based qHTS assay: qHTS cell viability counter screen (AID 1963581); also: nearly all actives have a fitted effect of over 45% in size
Outline: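 Following 5 h attachment, HCT-116 p53RE-bla cells took up compound for 16 h at 37 C; the reporter was read with B/G FRET substrate (2 h RT), and viability then via CellTiter-Glo ATP luminescence.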

[8] = p53 small molecule agonists, cell-based qHTS assay (AID 1963582; active = well fitted activation curve with a large enough effect in the signal ratio in the repeat runs, not every such curve was filed as active; the % refers to the signal ratio)
Outline: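 In this cell-based concentration-response screen, a p53 response element drives beta-lactamase; cells received DMSO-borne compounds after 5 h culture and were incubated a further 16 h before FRET substrate development.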

[9] = target: 5-hydroxytryptamine receptor 2A (Homo sapiens) (UniProt P28223); test: 5-hydroxytryptamine receptor 2A (HTR2A) small molecule antagonists, cell-based qHTS assay (AID 1963586); also: nearly all actives have a fitted effect of over 45% in size
Sequence of 5-hydroxytryptamine receptor 2A (Homo sapiens) (P28223 whole entry, looked up): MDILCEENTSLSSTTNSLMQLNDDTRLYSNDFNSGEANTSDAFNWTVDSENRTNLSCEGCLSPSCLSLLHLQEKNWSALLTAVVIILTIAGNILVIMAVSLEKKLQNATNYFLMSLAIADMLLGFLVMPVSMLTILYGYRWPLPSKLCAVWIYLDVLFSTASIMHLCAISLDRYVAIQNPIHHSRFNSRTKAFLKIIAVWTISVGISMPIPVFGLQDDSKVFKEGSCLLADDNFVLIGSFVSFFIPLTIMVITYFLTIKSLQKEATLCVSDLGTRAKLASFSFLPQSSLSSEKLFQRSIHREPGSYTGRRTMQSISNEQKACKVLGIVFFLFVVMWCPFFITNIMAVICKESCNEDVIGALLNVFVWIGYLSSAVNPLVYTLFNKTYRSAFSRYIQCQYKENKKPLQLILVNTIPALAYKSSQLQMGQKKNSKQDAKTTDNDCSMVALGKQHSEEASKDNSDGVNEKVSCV
Outline: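 Antagonist-mode intracellular calcium assay: DOI (4 nM) added after 5 min compound pre-incubation at room temperature to dye-loaded HTR2A-CHO cells. Fluorescence followed for 3 min, sampled every second.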

[10] = target: 5-hydroxytryptamine receptor 2A (Homo sapiens) (UniProt P28223); test: 5-hydroxytryptamine receptor 2A (HTR2A) small molecule agonists, cell-based qHTS assay (AID 1963587); also: nearly all actives have a fitted effect of over 30% in size; also: potency is read from the fitted curve at half-maximal effect
Outline: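 Kinetic calcium-flux fluorescence (2 min, 1 sec intervals) after compound addition in agonist mode. HTR2A-CHO cells were cultured 18 h, then dye-loaded 1 h at 37 C.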

[11] = target: Muscarinic acetylcholine receptor M1 (Homo sapiens) (UniProt P11229); test: Cholinergic receptor muscarinic 1 (CHRM1) small molecule antagonists, cell-based qHTS assay (AID 1963588); also: nearly all actives have a fitted effect of over 40% in size
Sequence of Muscarinic acetylcholine receptor M1 (Homo sapiens) (P11229 whole entry, looked up): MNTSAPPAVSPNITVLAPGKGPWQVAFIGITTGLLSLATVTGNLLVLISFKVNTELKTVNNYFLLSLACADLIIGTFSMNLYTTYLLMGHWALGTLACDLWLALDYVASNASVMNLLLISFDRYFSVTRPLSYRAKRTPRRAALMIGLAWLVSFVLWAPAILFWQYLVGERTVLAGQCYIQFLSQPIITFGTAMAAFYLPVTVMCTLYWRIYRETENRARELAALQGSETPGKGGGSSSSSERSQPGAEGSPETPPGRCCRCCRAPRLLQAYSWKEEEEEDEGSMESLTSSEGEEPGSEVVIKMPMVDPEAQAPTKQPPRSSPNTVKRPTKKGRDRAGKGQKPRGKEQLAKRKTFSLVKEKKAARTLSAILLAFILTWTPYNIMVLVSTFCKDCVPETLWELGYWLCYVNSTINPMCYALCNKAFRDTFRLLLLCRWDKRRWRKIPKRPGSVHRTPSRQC
Outline: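 CHRM1-CHO calcium-flux assay, antagonist mode. Cells were seeded 18 h, dye-loaded 1 h at 37 C and given compound for 5 min at RT, then acetylcholine was added at 50nM. FDSS fluorescence was read 3 min; 15 concentrations, three runs.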

[12] = target: Beta-2 adrenergic receptor (Homo sapiens) (UniProt P07550); test: Adrenergic beta2 receptor (ADRB2) small molecule antagonists, cell-based qHTS assay (AID 1963592); also: series mostly up to about 92 µM; nearly all actives have a fitted effect of over 50% in size
Sequence of Beta-2 adrenergic receptor (Homo sapiens) (P07550 whole entry, looked up): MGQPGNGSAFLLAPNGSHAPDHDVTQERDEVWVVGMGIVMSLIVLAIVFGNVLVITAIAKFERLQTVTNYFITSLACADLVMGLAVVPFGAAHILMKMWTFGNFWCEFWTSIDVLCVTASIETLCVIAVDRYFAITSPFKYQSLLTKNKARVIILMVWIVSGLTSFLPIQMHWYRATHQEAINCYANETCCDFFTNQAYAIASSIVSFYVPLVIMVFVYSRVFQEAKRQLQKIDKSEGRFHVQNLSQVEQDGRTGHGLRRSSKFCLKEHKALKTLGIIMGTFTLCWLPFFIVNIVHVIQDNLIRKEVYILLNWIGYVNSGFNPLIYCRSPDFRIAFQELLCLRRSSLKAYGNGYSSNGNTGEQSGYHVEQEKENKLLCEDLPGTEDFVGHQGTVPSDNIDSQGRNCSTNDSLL
Outline: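 Cells (CHO, stable ADRB2 overexpression) incubated 18-20hr at 37C; compounds added from DMSO; agonist mix (1nM isoproterenol, 100uM IBMX, 25uM Ro-20-1724) added; 0.5hr RT; d2-cAMP and anti-cAMP-cryptate added; 1hr RT; 665/615 nm read.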

[13] = target: Beta-2 adrenergic receptor (Homo sapiens) (UniProt P07550); test: Adrenergic beta2 receptor (ADRB2) small molecule agonists, cell-based qHTS assay (AID 1963593);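 also: CHO cells stably overexpressing human ADRB2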
Outline: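 CHO cells stably over-expressing ADRB2 were plated overnight at 37C, then dosed with compounds plus a stimulation mix containing 100uM IBMX and 25uM Ro-20-1724 for 0.5hr at room temperature. cAMP was measured by HTRF competition, 1hr.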

[14] = target: D(2) dopamine receptor (Homo sapiens) (UniProt P14416); test: Dopamine D2 receptor (DRD2) small molecule agonists, cell-based qHTS assay (AID 1963594); also: nearly all actives have a fitted effect of over 35% in size
Sequence of D(2) dopamine receptor (Homo sapiens) (P14416 whole entry, looked up): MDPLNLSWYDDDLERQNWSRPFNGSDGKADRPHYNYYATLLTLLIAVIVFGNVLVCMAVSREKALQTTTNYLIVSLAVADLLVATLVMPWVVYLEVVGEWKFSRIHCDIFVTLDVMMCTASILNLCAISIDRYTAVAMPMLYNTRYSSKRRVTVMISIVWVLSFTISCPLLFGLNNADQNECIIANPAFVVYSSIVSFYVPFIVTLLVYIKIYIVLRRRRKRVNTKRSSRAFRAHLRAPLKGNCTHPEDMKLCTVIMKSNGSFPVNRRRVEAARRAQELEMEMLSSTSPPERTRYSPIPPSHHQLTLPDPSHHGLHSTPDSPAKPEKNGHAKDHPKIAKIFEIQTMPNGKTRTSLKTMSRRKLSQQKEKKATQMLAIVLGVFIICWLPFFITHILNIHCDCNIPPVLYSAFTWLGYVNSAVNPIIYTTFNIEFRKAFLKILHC
Outline: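 cAMP accumulation in DRD2-HEK293 cells measured by HTRF after 1 h detection; compounds added 10 min before NKH477 (200nM […]) forskolin-analogue stimulation, 30 min at room temperature, with Ro20-1724 present at 0.1 mM final.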

[15] = target: D(2) dopamine receptor (Homo sapiens) (UniProt P14416); test: Dopamine D2 receptor (DRD2) small molecule antagonists, cell-based qHTS assay (AID 1963595; active = well fitted inhibition curve with a large enough effect in the signal ratio in the repeat runs, with a control signal flat; the % refers to the signal ratio)
Outline: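 In this cell-based antagonist screen, compounds act for 10 min at room temperature before a 30 min challenge with 12 nM quinpirole and 200 nM NKH477. cAMP is quantified by HTRF competition in DRD2-HEK293 cells containing 0.1 mM Ro20-1724.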

[16] = p53 small molecule agonists, cell-based qHTS assay with rat liver microsomes (AID 1963578)
Outline: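 Cells carrying a p53 response element–beta-lactamase reporter were plated and rested 5 h, then dosed with compound in DMSO plus rat liver microsomes and NADPH, each at 0.5 mg/mL final. After 16 h at 37 C, LiveBLAzer substrate was added for 2 h.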

[17] = p53 small molecule agonists, cell-based qHTS assay with human liver microsomes: qHTS cell viability counter screen (AID 1963579); also: nearly all actives have a fitted effect of over 45% in size
Outline: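 Cytotoxicity counter screen: p53RE-bla, 4,000 cells/well; 5 h settle, 37 C/5% CO2; cpd + HLM 0.5 mg/mL + NADPH 0.5 mg/mL (final); 16 h, 37 C; CellTiter-Glo, 30 min RT, luminescence.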

[18] = target: Muscarinic acetylcholine receptor M1 (Homo sapiens) (UniProt P11229); test: Cholinergic receptor muscarinic 1 (CHRM1) small molecule agonists, cell-based qHTS assay (AID 1963589); also: nearly all actives have a fitted effect of over 35% in size
Outline: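 Measures agonist-induced intracellular calcium rise. Stable human CHRM1 CHO line, 1 h dye load at 37 C, compounds from DMSO, kinetic fluorescence read.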

[19] = cAMP Responsive Elements (CRE) small molecule agonists, cell-based qHTS assay (AID 1963590)
Outline: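 A CRE-responsive beta-lactamase reporter in HEK 293T cells was used. Treatment ran 3 h at 37 C; detection used LiveBLAzer B/G FRET substrate for 2 h at room temperature.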

[20] = cAMP Responsive Elements (CRE) small molecule antagonists, cell-based qHTS assay (AID 1963591; active = well fitted inhibition curve with a large enough effect in the signal ratio in the repeat runs, not every such curve was filed as active; the % refers to the signal ratio)
Outline: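 HEK293T cells carrying a CRE-driven beta-lactamase reporter receive compound and NKH477 (0.25 uM final) for 3 h. Fluorescence from LiveBLAzer B/G FRET substrate is read after 2 h at room temperature.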
% is scaled to controls: 0 for no effect and ±100 for the full control effect.

Cc1ccc(O)c(C(=O)c2ccccc2)c1
inactive: Potency [1] | Potency [2] | Potency [3] | Potency [4] | Potency [5] | Potency [6] | Potency [7] | Potency [8] | Potency [9] | Potency [10] | Potency [11] | Potency [12] | Potency [13] | Potency [14] | Potency [15]

O=S(=O)(O)c1cc(S(=O)(=O)O)c2ccc3c(S(=O)(=O)O)cc(S(=O)(=O)O)c4ccc1c2c43
inactive: activity change, negative = cytotoxicity [1] 0.791% [at 19 µM] | activity, positive = activation [2] -1.98% [at 19 µM] | activation [4] 0.205% [at 11.8 µM] | activation [5] -0.621% [at 13.5 µM] | activation [16] -1.38% [at 13.6 µM] | activity change, negative = cytotoxicity [17] -2.1% [at 13.5 µM] | activity change, negative = cytotoxicity [6] 1.49% [at 13.5 µM] | activity change, negative = cytotoxicity [7] -29.1% [at 13.5 µM] | activity, negative = inhibition [9] -5.22% [at 12.7 µM] | activation [10] -0.138% [at 15.9 µM] | activity, negative = inhibition [11] -5.56% [at 12.6 µM] | activation [18] -0.115% [at 15.8 µM] | activation [19] 0.24% [at 19 µM] | activity change, negative = inhibition [20] -8.72% [at 18.9 µM] | activity change, negative = inhibition [12] 1.38% [at 19 µM] | activation [13] -12.6% [at 19 µM] | activation [14] 0.241% [at 19 µM] | activity change, negative = inhibition [15] -2.86% [at 18.9 µM]

CCCC(CC)c1ccccc1 (configuration not stated)
inactive: Potency [1] | Potency [2] | Potency [4] | Potency [5] | Potency [16] | Potency [17] | Potency [6] | Potency [7] | Potency [8] | Potency [9] | Potency [10] | Potency [11] | Potency [18] | Potency [19] | Potency [20] | Potency [12] | Potency [14] | Potency [15]

Cc1cc(=O)c2c(O)c3c(O)cc(=O)c4c3c3c(cc(O)c1c23)C(C)(C)C=4O
active: Potency [1] 4.11 µM | Potency [10] 0.657 µM
inactive: activity, positive = activation [2] 7.38% [at 19 µM] | activation [3] 3.73% [at 15.8 µM] | activation [4] 4.32% [at 11.8 µM] | activity change, negative = cytotoxicity [17] -4.38% [at 13.5 µM] | activity, negative = inhibition [9] 1.4% [at 12.7 µM] | activity, negative = inhibition [11] 5.23% [at 12.6 µM] | activation [18] 13.3% [at 15.8 µM] | activation [13] 3.3% [at 19 µM] | activation [14] -19.9% [at 19 µM] | activity change, negative = inhibition [15] 5.59% [at 18.9 µM]

CN1CCN2c3ccccc3Cc3ccccc3C2C1 (configuration not stated)
inactive: Potency [1] | Potency [2] | Potency [4] | Potency [5] | Potency [16] | Potency [6] | Potency [8] | Potency [19] | Potency [20] | Potency [12] | Potency [14] | Potency [15]

CN1C[C@H]2c3ccccc3Oc3ccc(Cl)cc3[C@@H]2C1
inactive: Potency [1] | Potency [2] | Potency [4] | Potency [16] | Potency [17] | Potency [6] | Potency [7] | Potency [9] | Potency [18] | Potency [19] | Potency [20] | Potency [14]
active: Potency [10] 23.9 µM

C=C(C)c1cccc(C(=C)C)c1
inactive: Potency [1] | Potency [2] | Potency [3] | Potency [6] | Potency [9] | Potency [10] | Potency [11] | Potency [18] | Potency [19] | Potency [12] | Potency [14]

CC(C)C(C)C
inactive: Potency [1] | Potency [2] | Potency [4] | Potency [17] | Potency [6] | Potency [9] | Potency [10] | Potency [11] | Potency [18] | Potency [19] | Potency [20] | Potency [12] | Potency [13] | Potency [14] | Potency [15]

C=CCOc1ccccc1OCC(O)CNC(C)C (configuration not stated)
inactive: Potency [1] | Potency [2] | Potency [3] | Potency [4] | Potency [6] | Potency [10] | Potency [18] | Potency [19] | Potency [14] | Potency [15]

CCCCCCCCCCCCN(CCCCCCCCCCCC)CCCCCCCCCCCC
inactive: Potency [1] | Potency [2] | Potency [3] | Potency [4] | Potency [6] | Potency [7] | Potency [8] | Potency [9] | Potency [11] | Potency [18] | Potency [19] | Potency [12] | Potency [13] | Potency [14] | Potency [15]

N=C(N)N1CCc2ccccc2C1
inactive: activity change, negative = cytotoxicity [1] 2.9% [at 8.39 µM] | activity, positive = activation [2] -4.04% [at 8.39 µM] | activation [3] -0.218% [at 6.97 µM] | activation [4] -0.314% [at 5.23 µM] | activity change, negative = cytotoxicity [17] -1.79% [at 5.99 µM] | activity change, negative = cytotoxicity [6] 0.465% [at 5.99 µM] | activation [10] -10.3% [at 7.02 µM] | activation [18] 0.312% [at 6.97 µM] | activation [19] 0.166% [at 8.39 µM] | activity change, negative = inhibition [20] -2.28% [at 8.39 µM] | activity change, negative = inhibition [12] -8.55% [at 8.39 µM] | activation [13] 9.27% [at 8.39 µM] | activation [14] 22% [at 8.39 µM] | activity change, negative = inhibition [15] 16.9% [at 8.38 µM]

CC1=C(C=O)C(C)(C)CCC1
inactive: Potency [1] | Potency [2] | Potency [3] | Potency [4] | Potency [6] | Potency [7] | Potency [9] | Potency [10] | Potency [11] | Potency [20] | Potency [12] | Potency [13] | Potency [14] | Potency [15]

CCCCCCCCCCCCCCCCCCNC(=O)OC1CCN(C(=O)OC[C@H](COC(=O)N(Cc2cccc[n+]2CC)C(=O)c2ccccc2OC)OC)CC1
active: Potency [1] 10.6 µM
inactive: Potency [2] | Potency [4] | Potency [16] | Potency [17] | Potency [6] | Potency [7] | Potency [10] | Potency [18] | Potency [14]
